Beta2AR agonist: agonists of human beta-2 adrenergic receptor inducing internalization; Am2.2-beta2AR cells, FAP receptor internalization, flow cytometry; response, % (test concentration not listed); hit rate 0.43% among 340,000; AID 504454;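 active means response above a set limit, near 3 SD of response in nonfluorescent compounds, cut at about 42% in these data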
MEKK2mut PB1 HTS: signal of MEK5 binding to mutant human MEKK2 PB1 domain | bead flow cytometry, Alexa488-MEK5 binding to MEKK2 mutant | percent response, % at 10 µM | hit rate 0.35% among 290,000 | AID 1530; in the data active means percent response above about 24%, passing the limit was not always enough
MEKK2wt PB1 HTS: raises or lowers MEK5 binding to wildtype human MEKK2 PB1 domain. binding response (% of control), % at 10 µM. hit rate 1.1% among 290,000. bead flow cytometry, Alexa488-MEK5 binding to MEKK2 WT; actives lie on both sides; in the data active means binding response below about 67% or above about 130%; inconclusive means no clear call, values can overlap the other calls; inactive means in between
MEKK3 PB1 HTS: modulators (inhibitors or enhancers) of MEK5 binding to human MEKK3 PB1 domain; Q99759; bead-based flow cytometry, Alexa488-MEK5 binding to MEKK3; actives lie on both sides; 0 = blocked by unlabeled MEK5, 100 = vehicle; binding response (% of control), % at 10 µM; hit rate 1.4% among 290,000; AID 1529;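 active means binding response more than 3 SD above or below the average of its plate-row segment, actives on both sides; inconclusive means wells at one plate position flagged as instrument error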;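 further: Alexa488 bead fluorescence after subtracting the streptavidin-only scavenger bead signal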
GRK2 aptamer HTS: blocks RNA aptamer binding to human GRK2; P25098; bead flow cytometry, FAM-aptamer displacement from GRK2; inhibition of aptamer binding, % at 10 µM; hit rate 0.59% among 330,000; AID 488847;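 active means inhibition of aptamer binding above 40%, roughly 3 SD of noise, on plates passing a quality check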;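 further: median bead fluorescence of bound FAM aptamer so fluorescent compounds give negative values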
Target sequence (P25098 whole entry, looked up): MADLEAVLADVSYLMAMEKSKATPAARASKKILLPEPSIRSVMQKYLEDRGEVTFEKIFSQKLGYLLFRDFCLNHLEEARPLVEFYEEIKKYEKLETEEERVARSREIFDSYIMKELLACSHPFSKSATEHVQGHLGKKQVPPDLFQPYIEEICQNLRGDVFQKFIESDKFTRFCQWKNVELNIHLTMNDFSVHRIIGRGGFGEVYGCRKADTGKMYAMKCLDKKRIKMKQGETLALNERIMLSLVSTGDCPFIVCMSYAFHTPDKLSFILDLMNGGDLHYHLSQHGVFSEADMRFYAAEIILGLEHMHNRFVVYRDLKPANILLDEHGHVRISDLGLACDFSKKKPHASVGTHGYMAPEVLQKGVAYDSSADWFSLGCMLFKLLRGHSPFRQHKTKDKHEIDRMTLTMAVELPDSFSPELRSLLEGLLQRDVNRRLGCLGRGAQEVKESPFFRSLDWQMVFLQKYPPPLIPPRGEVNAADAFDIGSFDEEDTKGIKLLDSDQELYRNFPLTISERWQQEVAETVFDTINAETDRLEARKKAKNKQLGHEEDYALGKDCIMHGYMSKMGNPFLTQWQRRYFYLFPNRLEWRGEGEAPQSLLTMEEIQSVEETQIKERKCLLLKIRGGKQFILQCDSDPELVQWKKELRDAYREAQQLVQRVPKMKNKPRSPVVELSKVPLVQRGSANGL
Beta2AR ag CP1: human beta-2 adrenergic receptor agonism, cherry pick; percent response (surface receptor), % at 10 µM; Am2.2-beta2AR cells, FAP surface receptor, flow cytometry; hits give low values; hit rate 25% among 1,100; shares compounds with Beta2AR agonist;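 active means surface receptor percent response at or below 58%, roughly 3 SD from nonfluorescent compounds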
FAP fluor counter: flagged in Am2.2 fluorescence counterscreen for beta-2AR agonists; shares compounds with Beta2AR agonist; Am2.2 cells, FAP fluorogen flow cytometry; hits give low values; calls only at 10 µM; 1,100 tested, under 10 active; AID 588765;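 active means percent response below a set limit in fluorescence channel 1 and below 50% in channel 8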
* = called active by the depositor; i = inactive; ? = inconclusive; nt = no result given. Shown are actives, neighbours in structure and some others; about 2.9% of the full set was active somewhere.

SMILES	Beta2AR agonist	MEKK2mut PB1 HTS	MEKK2wt PB1 HTS	MEKK3 PB1 HTS	GRK2 aptamer HTS	Beta2AR ag CP1	FAP fluor counter
CCOC(=O)N1CCN(c2nnc(-c3ccc(C)cc3)c3ccccc23)CC1	45*	-4	95	96	1	33*	i
COc1ccc(C(=O)NCC(=O)OCC(=O)Nc2ncc(Cl)cc2Cl)cc1[N+](=O)[O-]	-6	nt	nt	nt	4	nt	nt
COc1ccc(C(=O)OCC2CC(c3ccccc3)=NO2)cc1OC (configuration not stated)	1	-3	98	96	0	nt	nt
Cc1c(C(=O)N2CCc3ccccc3C2)oc2ccc(S(=O)(=O)N3CCCCCC3)cc12	48*	-2	101	100	0	63	i
CCOC(=O)c1cn(C2CC2)c2c(F)c(NCCCN(C)C)c(F)cc2c1=O	64*	nt	nt	nt	0	38*	i
Cc1sc2nc(C3CC3)nc(SCC(=O)NCc3ccco3)c2c1C	-10	1	100	101	7	nt	nt
O=C(CCCCCn1c(=O)[nH]c2ccsc2c1=O)NCc1ccc2c(c1)OCO2	113*	1	107	103	0	26*	i
Cc1cc2ccccc2n1CCNC(=O)C1CCCCC1	6	8	106	103	12	nt	nt
O=C(c1ccc(OC2CCN(Cc3ccc(F)cc3)CC2)cc1)N1CCCC1	43*	-1	102	100	3	46*	i
CCCN(CCC)C(=O)c1ccc2nc(-c3ccc(OC)c(OC)c3)c(-c3ccc(OC)c(OC)c3)nc2c1	43*	2	102	101	6	123	i
O=C(CCCCCn1c(=S)[nH]c2ccccc2c1=O)NCc1ccc2c(c1)OCO2	113*	-1	99	104	0	29*	i
COC1OC2COC(c3ccccc3)OC2C2OC12 (configuration not stated)	3	nt	nt	nt	nt	nt	nt
O=C(Nc1cccnc1)c1ccc(COc2cc(Cl)ccc2Cl)o1	-7	-3	96	95	0	nt	nt
O=C(Cc1c(F)cccc1Cl)NNC(=O)c1cccs1	13	nt	nt	nt	0	nt	nt
O=C(Nc1ccc2oc(-c3ccncc3)nc2c1)c1ccc2c(c1)OCCO2	73*	1	89	96	1	90	i
O=C(CCCCN1CCCCC1)c1ccccc1	0	nt	nt	nt	2	nt	nt
CCOC(=O)[C@H]1[C@H]2COc3ccc(C)cc3[C@@H]2N2C(=O)c3cc(Cl)ccc3NC(=O)[C@@]12C	10	nt	nt	nt	4	nt	nt
COCCCN(C(=O)c1ccccc1)c1nc(-c2ccc(OC)cc2)cs1	7	0	104	105	0	nt	nt
CCS(=O)(=O)CCn1c([N+](=O)[O-])cnc1C	2	-3	-9.0*	84	2	102	i
CCN(CC)CCNc1nc2c(c(=O)[nH]c(=O)n2C)n1CC(O)COc1ccc(Cl)cc1Cl (configuration not stated)	-6	7	112	107	0	nt	nt
CCC(CC)C(=O)Nc1cccc(C(=O)NCc2ccco2)c1	-1	-5	84	89	0	nt	nt
CCOC(=O)c1sc(=S)n(Cc2ccccc2)c1N	12	2	103	108	0	nt	nt
CCN(CCS(=O)(=O)c1ccc(Br)cc1)Cc1nc2ccccc2c(=O)[nH]1	-5	nt	nt	nt	0	nt	nt
NC(=O)c1ccccc1OCc1nnc(-c2ccccc2Br)o1	-10	0	102	101	0	119	i
CCN(c1ccc2c(c1)OCO2)S(=O)(=O)c1cc(Br)cc2c1N(C(C)=O)CC2	80*	-1	99	96	0	47*	i
SMILES	Beta2AR agonist	MEKK2mut PB1 HTS	MEKK2wt PB1 HTS	MEKK3 PB1 HTS	GRK2 aptamer HTS	Beta2AR ag CP1	FAP fluor counter
CCNCc1ccccc1OCc1ccccc1	-4	-1	100	99	1	nt	nt
O=C(CN(c1ccccc1F)S(=O)(=O)c1ccccc1)NC1CCCCCC1	53*	1	96	100	1	107	i
CCOC(=O)c1c(NC(=O)COc2ccccc2)sc2c1CC(C)(C)NC2(C)C	13	-1	99	92	0	nt	nt
O=C(CCn1c(=O)[nH]c2ccccc2c1=O)NCCSCc1ccccc1	-8	5	99	98	5	nt	nt
O=[N+]([O-])c1ccc(-[n+]2ccc3ccccc3c2)c([N+](=O)[O-])c1	47*	nt	nt	nt	2	40*	i
Cc1ccc(C(C)n2cc(C(=O)NCc3ccccn3)nn2)cc1 (configuration not stated)	-6	-2	96	81	0	nt	nt
C/C(=N\NC(=O)c1ccc(Br)cc1)C1C(=O)c2ccccc2C1=O	8	3	105	103	4	nt	nt
Cc1cc2cc(CN(Cc3nnnn3C3CCCCC3)CC3CCCO3)c(=O)[nH]c2cc1C (configuration not stated)	-3	7	107	107	1	nt	nt
COc1ccc(C(=O)NCC(c2ccco2)N2CCc3ccccc32)cc1 (configuration not stated)	54*	nt	nt	nt	1	91	i
O=C(c1cc2c(=O)n3ccccc3nc2s1)N1CCN(Cc2ccc3c(c2)OCO3)CC1	74*	-1	102	104	5	24*	i
CCc1nnc(NC(=O)CN2CCN(S(C)(=O)=O)CC2)s1	-1	0	98	102	0	nt	nt
Clc1cccc2c3c([nH]c12)CCNC3	-4	0	100	100	0	nt	nt
COc1cccc2sc3cc(C#CC4(O)CCCCC4)ccc3c(=O)c12	50*	nt	nt	nt	1	98	i
CCOC(=O)c1[nH]c(=S)n(Cc2ccccc2)c1C(=O)OCC	43*	nt	nt	nt	nt	122	i
CC1CC(C)CN(C(=O)C2CCCN(S(=O)(=O)c3cnc[nH]3)C2)C1 (configuration not stated)	3	7	104	107	0	nt	nt
COc1cc(CCCN2C(=O)C(=O)NC[C@@H]2c2ccccc2)cc(OC)c1OC	-3	1	94	94	3	nt	nt
O=C(N/N=C/c1ccc([N+](=O)[O-])o1)c1ccc2c(c1)OCO2	15	1	99	101	9	nt	nt
COc1ccccc1C(=O)Nc1ccc2oc(-c3ccc(F)cc3)nc2c1	5	0	99	99	0	65	i
OC(COc1cccc2ccccc12)CN1CCN(c2ccccc2)CC1 (configuration not stated)	-15	5	111	103	0	nt	nt
Cc1cc(C)n2nc(C(=O)Nc3cccc(S(=O)(=O)N(C)c4ccccc4)c3)nc2n1	75*	1	101	99	3	12*	i
Nc1ncnc2c1ncn2[C@@H]1O[C@H](CNC(=O)[C@@H](N)CO)[C@@H](O)[C@H]1O	-3	nt	nt	nt	0	nt	nt
CCc1ccc(N2CC(C(=O)Nc3cccc(C(=O)NC4CC4)c3)CC2=O)cc1 (configuration not stated)	-10	nt	nt	nt	0	nt	nt
COCCNC(=S)N/N=C(\C)c1ccc(Cl)s1	5	-16	95	92	4	108	i

High-throughput results as filed in PubChem.
